CIT2-GFP yeast = modulators of TOR pathway CIT2-GFP in S. cerevisiae; GFP response vs DMSO, % at 10 µM; S. cerevisiae CIT2-GFP strain, flow cytometry, 3 h; 100 means same as DMSO wells; 320,000 tested, 0.065% active;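 active = GFP response relative to DMSO above a set limit, near the screen mean plus 3 SD, cut at about 150% in these data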;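 note: ratio of well median GFP fluorescence to mean of DMSO wells on the plate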
VLA-4 inh = inhibition in a human VLA-4 binding assay. 330,000 tested, 0.2% active. P13612. VLA-4 expressing cells, ligand binding flow cytometry. inhibition, % (about 7 µM as worked out from the volumes in the protocol). AID 2557; in the data active = inhibition above about 50%
Target sequence (P13612 whole entry, looked up): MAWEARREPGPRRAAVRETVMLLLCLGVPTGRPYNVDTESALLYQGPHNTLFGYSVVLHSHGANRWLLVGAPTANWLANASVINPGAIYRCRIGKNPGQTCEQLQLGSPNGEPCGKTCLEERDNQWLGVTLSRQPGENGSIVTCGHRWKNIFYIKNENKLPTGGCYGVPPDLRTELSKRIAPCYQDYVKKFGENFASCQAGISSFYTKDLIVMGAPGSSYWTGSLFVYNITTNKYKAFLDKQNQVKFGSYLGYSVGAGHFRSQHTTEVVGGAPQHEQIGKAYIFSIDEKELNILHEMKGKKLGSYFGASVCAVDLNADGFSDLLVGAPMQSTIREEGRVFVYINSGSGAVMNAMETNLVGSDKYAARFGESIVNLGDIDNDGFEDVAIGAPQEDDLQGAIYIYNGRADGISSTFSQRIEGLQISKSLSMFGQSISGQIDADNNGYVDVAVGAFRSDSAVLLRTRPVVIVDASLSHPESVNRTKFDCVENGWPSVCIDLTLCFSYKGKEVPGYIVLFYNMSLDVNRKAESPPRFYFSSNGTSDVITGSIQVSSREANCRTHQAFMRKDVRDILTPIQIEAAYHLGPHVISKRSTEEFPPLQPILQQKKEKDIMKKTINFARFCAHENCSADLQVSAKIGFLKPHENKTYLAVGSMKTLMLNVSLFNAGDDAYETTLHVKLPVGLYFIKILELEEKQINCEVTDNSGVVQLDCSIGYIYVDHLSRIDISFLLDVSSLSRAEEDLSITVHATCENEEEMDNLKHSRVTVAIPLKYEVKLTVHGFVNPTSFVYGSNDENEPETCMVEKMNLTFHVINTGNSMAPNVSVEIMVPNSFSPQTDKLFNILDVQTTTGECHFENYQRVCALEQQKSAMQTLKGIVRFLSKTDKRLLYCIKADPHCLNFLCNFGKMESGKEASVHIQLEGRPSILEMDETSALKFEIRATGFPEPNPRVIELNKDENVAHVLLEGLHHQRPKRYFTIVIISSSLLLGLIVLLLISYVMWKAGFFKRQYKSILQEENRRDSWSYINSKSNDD
RPL19A TOR yeast = yeast TOR pathway RPL19A-GFP modulation; percent response vs DMSO, % at 10 µM; S. cerevisiae RPL19A-GFP strain, flow cytometry, 3 h; active compounds read low; AID 2025; 330,000 tested, 0.3% active;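 active = percent response vs DMSO below 50%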;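 note: median channel GFP fluorescence of the barcoded RPL19A-GFP strain; ratio of sample median GFP to plate DMSO average so 100% = DMSO; lower means less RPL19A-GFP as with rapamycin TOR inhibition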
AGP1-GFP MLPCN = yeast TOR pathway AGP1-GFP modulation; S. cerevisiae AGP1-GFP multiplex flow cytometry, 3 h; GFP as percent of DMSO wells; GFP response vs DMSO, % at 10 µM; 320,000 tested, 0.02% active; AID 2066;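 active = GFP response relative to DMSO above a set limit, near screen average plus 3 SD, cut at about 150% in these data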;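 note: median GFP channel fluorescence of the gated AGP1 strain per well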
MEP2 TOR yeast = yeast TOR pathway MEP2-GFP modulation. S. cerevisiae MEP2-GFP strain, flow cytometry GFP, 3 h; 100% = DMSO control level. GFP response vs DMSO, % at 10 µM. 330,000 tested, 0.51% active. AID 2016;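 active = GFP response versus DMSO above a set limit, roughly screen mean plus 3 SD, cut at about 180% in these data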;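 note: median GFP fluorescence of the barcode-gated MEP2-GFP cells per well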
LAP4 TOR yeast = alters LAP4-GFP fluorescence in TOR pathway yeast screen. S. cerevisiae LAP4-GFP multiplex, flow cytometry GFP, 3 h; median GFP as percent of DMSO wells. GFP response vs DMSO, % at 10 µM. 320,000 tested, 0.34% active. AID 2023;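 active = GFP response vs DMSO above a set limit, about the screen mean plus 3 SD, cut at about 150% in these data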
VLA-4 mod pick = confirmation of allosteric modulators of human VLA-4 integrin. shares compounds with VLA-4 inh. U937 cells, HUTS-21 LIBS mAb binding, flow cytometry; LDV ligand present at threefold Kd. inhibition, % at 6.7 µM. 1,300 tested, 2% active; in the data active = inhibition above about 40%;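 note: 0% = ligand without compound and 100% = no ligand background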
* hit, by the source's call; / = not tested or not shown. This is a sample that favours compounds with a hit; in the whole collection about 1.1% have one here.

SMILES	CIT2-GFP yeast	VLA-4 inh	RPL19A TOR yeast	AGP1-GFP MLPCN	MEP2 TOR yeast	LAP4 TOR yeast	VLA-4 mod pick
CN(C)c1ccc(C(=O)OCC(=O)Nc2ccc(S(N)(=O)=O)cc2)cc1	105	1	92	100	92	94	2
Cc1ccc(C(=O)NC(=S)NCc2cccnc2)cc1C	99	55*	95	97	97	110	-10
C=CCNc1oc(-c2cccc(F)c2)nc1C#N	89	-3	98	95	98	92	/
O=C(COc1cccc(C(F)(F)F)c1)NNC(=O)Cn1c(=O)cnc2ccccc21	98	3	94	101	98	104	/
COCCNC(=O)/C(C#N)=C/c1c(F)cccc1Cl	90	5	101	97	90	125	5
CCO[C@@H]1OC(C(=O)N2CCN(Cc3ccc4c(c3)OCO4)CC2)=C[C@H](C2CCCCC2)[C@H]1CCCO	108	-6	98	91	88	104	/
Cc1ccc(C)c(NC(=O)NNS(=O)(=O)c2ccc(C)c(C)c2)c1	99	2	106	97	95	75	/
Cc1cc(/C=C2/NC(=O)N(c3ccccc3)C2=O)c(C)n1-c1cccnc1	102	43	103	99	108	95	-11
Cc1cc(C)n(-c2nc(C)nc(N)n2)n1	87	1	97	95	93	88	-4
Cc1ccc(S(=O)(=O)Nc2ncccn2)cc1	105	-7	104	101	111	97	2
O=C(c1ccco1)N1CCN(C(=O)c2cc(-c3ccccn3)nc3ccccc23)CC1	105	-9	102	101	105	100	-5
O=C1CC(c2ccccc2)C(C(=O)Nc2ccccc2F)N1 (configuration not stated)	94	-14	99	100	101	95	/
CN(CC(=O)Nc1cccc(F)c1)C(=O)Cn1c(=O)oc2ccccc21	92	14	95	103	96	101	11
O=S(=O)(Nc1ncccn1)c1ccccc1	99	15	104	98	96	89	3
CSc1ncccc1C(=O)OCC(=O)NCc1ccc2c(c1)OCO2	104	-3	110	106	109	97	/
O=C(/C=C/c1ccccc1O)c1ccco1	114	6	100	91	106	92	/
COc1ccc(NC(=O)CN(C)C(=O)CSc2nc3ccccc3s2)cc1	99	-2	98	106	100	125	/
Cc1[nH]c(C)c(S(=O)(=O)N2CCN(c3cccc(Cl)c3)CC2)c1C(=O)N1CCCC1	102	28	100	100	103	86	/
CC1CCN(c2nc(N3CCCCC3)nc(N3CCCCC3)n2)CC1	91	5	98	98	98	113	/
CC1CCCN(CCOCCOc2ccc(Br)cc2Cl)C1 (configuration not stated)	101	6	103	99	107	100	/
CCn1c(=N)n(CC(O)c2cccs2)c2ccccc21 (configuration not stated)	104	41	106	100	103	97	2
COc1ccc(OC)c(S(=O)(=O)N2CCCC(C(=O)NCCN3CCOCC3)C2)c1 (configuration not stated)	103	6	106	106	103	101	/
CCOc1ccc(NC(=O)CN2C(=O)NC3(CCCCCC3)C2=O)cc1	106	1	100	102	98	102	/
COc1ccc(-c2nc(N)ncc2-c2csc(C)n2)c(O)c1OC	105	-6	100	100	103	89	/
Cc1ccc2nc(-c3ccc(NC(=S)NC(=O)C(C)C)cc3)sc2c1	97	22	90	93	97	89	/
SMILES	CIT2-GFP yeast	VLA-4 inh	RPL19A TOR yeast	AGP1-GFP MLPCN	MEP2 TOR yeast	LAP4 TOR yeast	VLA-4 mod pick
O=C(/C=C/c1ccc(O)c(O)c1)OC1C(O)CC(OC(=O)/C=C/c2ccc(O)c(O)c2)(C(=O)O)CC1O (configuration not stated)	113	17	105	112	106	110	/
COc1ccc(C(=O)NC(=S)NCc2cccnc2)cc1Br	99	-4	100	99	100	96	/
COc1ccc(NC(=O)CCn2cccc2)c(OC)c1	99	58*	100	102	94	98	2
CCOC(=O)CC(NC(=O)c1cc2cccc(OC)c2oc1=O)c1ccc(OC)cc1 (configuration not stated)	97	3	104	101	109	100	/
CCN(C[C@H]1N[C@@](Cc2ccccc2)(C(=O)OC)[C@H]2C(=O)N(Cc3ccccc3)C(=O)[C@@H]12)C(C)=O	106	8	104	103	102	93	3
Cc1ccc(S(=O)(=O)N(C)C)cc1NC(=O)c1cc(S(=O)(=O)N2CCCCC2)ccc1N1CCOCC1	/	/	/	/	/	/	0
COC(=O)[C@]1(Cc2ccccc2)N[C@H](CN(C)C(=O)Nc2ccc(F)cc2)[C@@H]2C(=O)N(Cc3ccccc3)C(=O)[C@@H]21	91	1	97	95	95	90	2
O=S(=O)(Nc1ncccn1)c1ccc(F)cc1	103	5	105	104	105	94	4
CC1CCN(C(=O)c2[nH]cnc2C(=O)N[C@@H](C)c2ccccc2)CC1	109	-3	111	112	106	113	/
CCc1nn2c(N3CCOCC3)cc(C)nc2c1-c1ccccc1	101	45	102	97	106	85	13
COc1ccc(CNC(=O)CNS(=O)(=O)c2cccc(C#N)c2)cc1OC	93	-8	99	91	95	90	3
C=CCn1c(SCC(=O)Nc2nc(C)cs2)nnc1C(C)NC(=O)c1ccccc1Cl (configuration not stated)	100	54*	95	104	107	100	2
CC(NC(=O)Cc1ccsc1)c1ccc(Cl)cc1Cl (configuration not stated)	102	8	105	100	102	107	/
O=C(COC(=O)c1ccc(Cl)cc1O)NC(=O)C1CCCCC1	94	3	112	114	107	103	/
CO/N=C/C(=N\Nc1ccc(OC)cc1)C(=O)c1ccc(OC)cc1	100	91*	97	106	99	99	-1
COc1cc2c(cc1OC)CN(C(=O)c1ccc(S(=O)(=O)N3CCCC3)cc1)CC2	89	4	84	98	86	101	/
O=C(COC(=O)C1CC1)Nc1ccc(S(=O)(=O)N2CCOCC2)cc1	123	5	104	108	115	102	/
COC(=O)Cn1c(=O)oc2ccc(C)cc21	99	4	100	101	103	103	/
COc1ccc(S(=O)(=O)Nc2ncccn2)cc1	110	6	105	103	112	93	3
OC[C@H]1O[C@@H](n2cnc3c(Nc4ccccc4)ncnc32)[C@H](O)[C@@H]1O	83	3	101	86	96	110	2

Screening data (PubChem BioAssay)
